# Where a name gives a salt, the structure may show the parent alone. In all, about 2,800 compounds were measured (“cell viability relative to vehicle”: median about 0.98, lowest 2% from about 0.45 on). This is one part of a sample in which the lowest values are shown more often than they occur.
# Test system: NCI-H2228 alectinib-DTP
# Assay: cell viability relative to vehicle (fraction of vehicle); NCI-H2228 is an ALK-positive lung cancer line and DTP means drug-tolerant persister; higher = less growth inhibition
# Details: 100 nM; treatment time 6 days
# Procedure, shortened: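 NCI-H2228 parental cells and drug-tolerant persister cells were plated in 384-well plates; the persisters had been generated with 1000 nM of a targeted drug over 13 days. One day later, the 3114-agent TargetMol anti-cancer compound library was added at 100 nM, with DMSO serving as vehicle. ATP was measured 6 days after that using the CellTiter-Glo 3D Cell Viability Assay. Values are cell viability expressed relative to vehicle-treated cells.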
row,Compound,cell viability
1,O=C(O)c1ccc2c(c1)C(=O)c1ccccc1C2=O,1.08
2,O=c1cc(-c2ccc(O[C@@H]3O[C@H](CO)[C@@H](O)[C@H](O)[C@H]3O)cc2)oc2cc(O)c([C@@H]3O[C@H](CO)[C@@H](O)[C@H](O)[C@H]3O[C@@H]3OC[C@H](O)[C@H](O)[C@H]3O)c(O)c12 [Vaccarin],0.919
3,C[C@H]1COC2(CCN(c3nc(=O)c4cc(C(F)(F)F)cc([N+](=O)[O-])c4s3)CC2)O1,1.05
4,CC(NC(=O)C(Cc1ccccc1)NC(=O)OCc1ccccc1)C(=O)CF (stereo not given),0.979
5,COC[C@H](NC(=O)c1cnc(C)s1)C(=O)N[C@@H](COC)C(=O)N[C@@H](Cc1ccccc1)C(=O)[C@@]1(C)CO1 [Oprozomib],0.371
6,CC(=O)NC(Cc1ccccc1)C(=O)O (stereo not given) [Afalanine],0.984
7,Cc1cc(F)c(C(=O)Nc2cccc(-c3nncn3C(C)C)n2)cc1-n1cnc(C2CC2)c1 [Selonsertib],0.918
8,O=c1[nH]c(=O)n([C@@H]2O[C@H](CO)[C@@H](O)[C@H]2O)cc1F [5-Fluorouridine],0.837
9,Cn1nccc1Nc1nccc(-c2cc3c(s2)C(C)(C)N(CCN2CCOCC2)C3=O)n1,1.06
10,Cc1nc(-c2cn3c(n2)-c2ccc(-c4cnn(C(C)(C)C(N)=O)c4)cc2OCC3)n(C(C)C)n1 [Taselisib],0.425
11,CC(C)n1ncnc1-c1cn2c(n1)-c1ccc(O[C@@H](C)C(N)=O)cc1OCC2,0.717
12,O[C@H]1[C@H]2c3cc4c(cc3CN3CCC(=C[C@@H]1O)[C@H]23)OCO4 [Lycorine chloride],0.966
13,CC(=O)N[C@H]1CSSC[C@@H](C(N)=O)NC(=O)[C@H](C(C)C)NC(=O)[C@H](C)NC(=O)[C@H](Cc2c[nH]cn2)NC1=O [Exherin trifluoroacetate],1.11
14,COc1cc2c(NC3CCN(C(C)C)CC3)nc(C3CCCCC3)nc2cc1OCCCN1CCCC1,1.15
15,N[C@@H](CCCCNC(=O)C(F)(F)F)C(=O)O [N-6-Trifluoroacetyl-L-lysine],0.966
16,Cc1ncc(NC(=O)c2ccc(CN3CCN(C)CC3)c(C(F)(F)F)c2)cc1Nc1nccc(-c2cccnc2)n1 [Flumatinib],1.15
17,Cc1ccc(C(=O)Nc2ccc(CN3CCN(C)CC3)c(C(F)(F)F)c2)cc1C#Cc1cnc2[nH]ncc2c1,0.423
18,Cc1ccc(C(=O)Nc2ccc(CN3CCN(C)CC3)c(C(F)(F)F)c2)cc1C#Cc1cnc2[nH]ncc2c1 [GZD824 Dimesylate],0.33
19,Cc1ccc(C(=O)Nc2ccc(CN3CCN(C)CC3)c(C(F)(F)F)c2)cc1C#Cc1cnc2cccnn12 [Ponatinib],0.834
20,CCN1CCN(Cc2ccc(NC(=O)c3ccc(C)c(NC(=O)c4cncc(-c5cccs5)c4)c3)cc2C(F)(F)F)CC1,0.789

# From the supplement of paper PMC10600219
